The text below walks through data of PubChem BioAssay AID2685 (National Center for Advancing Translational Sciences (NCATS), 2010).

Each structure is given as a SMILES string. In all, about 320,000 compounds went through this assay and about 2,100 (0.66%) were called active. Another 53% or so got no clear call; they are omitted. Calls follow the shape of the dose curve; as a rule, active = well fitted inhibition curve with a large enough effect in the signal ratio, with a control signal flat (not every such curve was filed as active); inconclusive = small, poorly fitted or top-dose-only effect, or effect the other way, or a change in a side signal; inactive = flat fitted curve, though single readings scatter; the % refers to the signal ratio. The list comes from a sample in which actives are over-represented; it also holds similar structures and randomly drawn compounds. Where a SMILES comes first, the peptide text is derived from it. [ ]: non-standard residue; d: D form. The star is where a group is joined. ξ: configuration not given here. ξF = NC(Cc1ccccc1)C(=O)O; Cbz = O=C(OCc1ccccc1)*
Potency is read from the fitted curve at half-maximal effect.

This assay can be described thus: qHTS Assay for Lipid Storage Modulators in Drosophila S3 Cells.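 As to cell number change: cells counted by Cell Tracker Red CMTPX staining in the red channel.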 As to lipid storage change, negative = inhibition: % is scaled to controls: 0 for no effect and ±100 for the full control effect. Particulars: BODIPY lipid droplet fluorescence, 18-24 h, cells fed with added oleic acid; cell number change: measured here: cell count max response; series mostly up to 46.1 µM; lipid storage change, negative = inhibition: at the top concentration. The essentials:
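Laser-scanning cytometry quantifies lipid droplet accumulation (500–530 nm total intensity; droplet/cell object ratio) in oleic acid-fed (400 uM added) Drosophila S3 cells treated with a concentration series. 20 uM Triacsin C defined 100% inhibition.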
A general note: In qHTS, concentration-response curves come from the screen itself.
Take `Cc1cc(C)c(Cc2c(C)nc3c(C(=O)NCc4ccco4)cnn3c2C)c(C)c1`: the Potency was 6.51 µM (active). On to `Cc1cc(C)n(-c2ccc(C(=O)NCc3ccc4c(c3)OCO4)cc2)n1`, for which the “lipid storage change, negative = inhibition” value is 22% (inactive) and the cell number change was determined as -26%. In the case of `Cc1ccccc1OC(=O)CCC(=O)OCCCC(F)(F)C(F)(F)F`, the Potency was 29.1 µM (active) and the cell number change was 10.2%.

With `Cc1ccc(S(=O)(=O)N2CCN(C(=O)c3nn(C(C)C)c(=O)c4ccccc34)CC2)cc1C`, the compound was called inactive.

As to `Cc1c(NC(=O)C(C)N2C(=O)C3CCCCC3C2=O)c(=O)n(-c2ccccc2)n1C` (stereo unspecified), the “lipid storage change, negative = inhibition” value is -5.56% (inactive) and the cell number change is 9.88%. Regarding `COc1ccc(Cc2c(C)nc(N)nc2Cl)cc1`, the “lipid storage change, negative = inhibition” value was 16.4% (inactive) and the cell number change is 9.54%. For `NS(=O)(=O)c1ccc(NC(=O)Nc2ccc(Cl)cc2)cc1` the same measures were -5.77% (inactive) and -17.6%. With `CCn1c(SCC(=O)Nc2nccs2)nnc1-c1ccc(C)cc1`, the “lipid storage change, negative = inhibition” value was -3.09% (inactive) and the cell number change is -13.5%.

`COc1cc(-c2cc(-c3ccc(N)cc3)[nH]c(=O)c2C#N)cc(OC)c1OC`: the “lipid storage change, negative = inhibition” value was 11.6% (inactive) and the cell number change was 28%. For `Cc1cccc(C)c1NC(=O)N1C2CCC1CC(O)(c1cccnc1)C2` (stereo unspecified) the same measures were 0.613% (inactive) and 9.99%. For `COc1ccc(CCN(/C=C2\Sc3ccccc3C2=O)C(C)=O)cc1OC` the same measures were -6.81% (inactive) and 23.5%. For `CCN(CC)CCC(c1ccc(N(C)C)cc1)c1c(OC)cc(OC)c2c(-c3ccccc3)cc(=O)oc12` (stereo unspecified), the “lipid storage change, negative = inhibition” value was 6.17% (inactive) and the cell number change was -6.71%.

For the compound `O=C(/C=C\c1ccc(-c2cccc([N+](=O)[O-])c2)o1)N1CCOCC1`, the “lipid storage change, negative = inhibition” value was 0.516% (inactive) and the cell number change is 1.96%.

Turning to `Cc1cccc(/N=C/c2nc(-c3ccccc3Br)oc2O)n1`, the “lipid storage change, negative = inhibition” value was 8.31% (inactive) and the cell number change turned out to be 18.5%. Taken in the same sequence, the figures for `Cc1nc(NCC2CCCO2)c2nnn(Cc3c(F)cccc3Cl)c2n1` (stereo unspecified) were 5.75% (inactive) and -5.53%. For `O=C1c2ccccc2C(=O)C1c1ccccn1` the same measures were 1.08% (inactive) and 7%. Consider `CCOC(=O)CNC(=O)C(Cc1ccccc1)NC(=O)OCc1ccccc1` (stereo unspecified) (Cbz-[ξF]-Gly-OEt), for which the “lipid storage change, negative = inhibition” value was -13.8% (inactive). For the compound `CC(C)C(OC(=O)CCC(=O)Nc1nccs1)C(=O)NC1CCCCC1` (stereo unspecified), the “lipid storage change, negative = inhibition” value is 0.168% (inactive) and the cell number change was 7.34%.

For the compound `CCN(C(=O)CN1CCCCC1)c1c(N)n(Cc2ccccc2)c(=O)[nH]c1=O`, the “lipid storage change, negative = inhibition” value was -1.92% (inactive) and the cell number change came to 1.16%. Taken in the same sequence, the figures for `Cc1nc(C)c(C(=O)NCCC(c2ccccc2)c2ccccc2)o1` were -5.08% (inactive) and -16.5%. Regarding `CCN(CC)CCCNC(=O)C1CCCN(c2nnc(N3CCCC3=O)s2)C1` (stereo unspecified), the Potency was 25.9 µM (active) and the cell number change is -17%.

In the case of `COc1ccccc1C1NC(=O)NC(C)=C1C(=O)OC1CCCCC1` (stereo unspecified), the “lipid storage change, negative = inhibition” value was -7.89% (inactive) and the cell number change is -18.5%. `CCN(CC)CCCn1c(=S)[nH]c2cc(C(=O)OC)ccc2c1=O`: the Potency is 3.66 µM (active) and the cell number change was determined as 12.4%. For the compound `COc1ccc(-c2noc(CCC(=O)NCc3cccnc3)n2)cc1OC`, the “lipid storage change, negative = inhibition” value was 27.8% (inactive) and the cell number change was -15.7%. On to `CC1(C)CC(O)C(C)(C)N1O` (stereo unspecified), for which the “lipid storage change, negative = inhibition” value was -10.4% (inactive) and the cell number change is 0.759%.

`Cc1nonc1C(=O)N/N=C/c1cc2c(cc1Br)OCO2`: the “lipid storage change, negative = inhibition” value was -3.58% (inactive) and the cell number change is 13%. For `CCOc1ccc(-c2cc(C(=O)OC)nc3c2c(=O)n(C)c(=O)n3C)cc1` the same measures were -8% (inactive) and 0.241%. Regarding `COc1ccc(F)cc1S(=O)(=O)NC1CCCCCC1`, the outcome was inactive.

With `CCOc1ccccc1/C=N/NC(=O)c1nnn(-c2nonc2N)c1CN1CCCC1`, the Potency is 20.6 µM (active) and the cell number change is 16%.

As to `O=C(NC(Cc1ccccc1)C(=O)O)C1CCCCC1` (stereo unspecified), the “lipid storage change, negative = inhibition” value was -0.512% (inactive) and the cell number change turned out to be -3.98%. For `CCn1c(NC(=O)c2cccc(Cn3cc(Cl)cn3)c2)nc2ccccc21` the same measures were 3.94% (inactive) and -10.4%. Turning to `O=C(CNc1ccc2ccccc2c1)N/N=C/c1ccc([N+](=O)[O-])o1`, the “lipid storage change, negative = inhibition” value was 26.8% (inactive). For `CCCN(CC(=O)Nc1ccccc1OC)C(=O)CCC(=O)c1ccc(F)cc1`, the Potency was 0.82 µM (active) and the cell number change is -6.3%. With `COCC(=O)Nc1ccc(S(=O)(=O)Nc2cc(C)nc(C)n2)cc1`, the Potency is 32.6 µM (active) and the cell number change was -33.4%.

`O=C(CCCCCn1c(=S)[nH]c2ccc(N3CCOCC3)cc2c1=O)NCCc1ccccc1`: the “lipid storage change, negative = inhibition” value is -1.13% (inactive) and the cell number change turned out to be -6.4%. As to `Cc1cc[n+](CC(=O)N2CCCc3ccccc32)cc1`, the “lipid storage change, negative = inhibition” value is -6.44% (inactive) and the cell number change was -2.96%. On to `COc1ccccc1NC(=O)c1cccc2c(Br)cccc12`, for which the call was inactive and the cell number change was -20.6%. Turning to `CCCn1c(SCCN2CCOCC2)nc2c1c(=O)n(C)c(=O)n2C`, the compound was called inactive. Regarding `CC(=O)N1CCOc2ccc(S(=O)(=O)N3CCC(C(=O)NCc4ccc(C)cc4)CC3)cc21`, the “lipid storage change, negative = inhibition” value was -5.97% (inactive) and the cell number change is 17.2%. On to `COc1cc(S(=O)(=O)NCc2ccccn2)c(OC)cc1Cl`, for which the “lipid storage change, negative = inhibition” value is 1.56% (inactive) and the cell number change was 4.19%. Turning to `O=[N+]([O-])c1ccc(/C=N/N=C/c2ccc([N+](=O)[O-])o2)o1`, the outcome was inactive and the cell number change is 21.7%. On to `CC(C)(C)NCC(O)COc1c(F)cc(Br)cc1F` (stereo unspecified), for which the Potency was 29.1 µM (active) and the cell number change was -21.9%. Take `CCN(CC)S(=O)(=O)c1cccc2cccnc12`: the Potency was 7.31 µM (active) and the cell number change is -17.9%.

Regarding `CC(C)(/C=N/O)N(O)C=C1C=CC(=O)C=C1`, the “lipid storage change, negative = inhibition” value is 0.34% (inactive) and the cell number change was 1.11%. On to `Cc1cc(C)c(NC(=S)N2CCC(N(C)CC3CCCO3)CC2)c(C)c1` (stereo unspecified), for which the Potency is 25.9 µM (active) and the cell number change was found to be 6.74%. For `CCN(CC)CCNC(=O)c1cn(CC)c2cc(N3CCN(C(=O)c4ccco4)CC3)c(F)cc2c1=O`, the “lipid storage change, negative = inhibition” value is -9.28% (inactive) and the cell number change is 3.39%.
